Here are results for 97 compounds from PubChem BioAssay AID1822 (The Scripps Research Institute Molecular Screening Center, 2009).

The campaign covered roughly 290,000 compounds. About 3,500 (1.2%) were called active. Only a selection was taken, and actives are over-represented in it overall. A number with no mark means an inactive call.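 The calls were made as follows: active = inhibition above the campaign mean inhibition over all tested compounds plus 3 SD (cut at about 28% in these data); inactive = the rest.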

The experiment deals with M18 aspartyl aminopeptidase (Plasmodium falciparum 3D7). Briefly: inhibition of P. falciparum M18 aminopeptidase – biochemical, QFRET, recombinant enzyme, primary screen (AID 1822).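 Also: 0% = plate median of test compound wells and 100% = 2 mM ZnCl2.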 Particulars: recombinant PfM18AAP, H-Glu-NHMec fluorogenic cleavage; at 7.35 µM; hits give high values.
As usually defined, the inhibition is the drop in the measured response relative to a control, in per cent. For `COc1ccccc1OCC(=O)Nc1c2c(nn1-c1ccc(F)cc1)CS(=O)(=O)C2`, the inhibition was -3.07%. Then `Cc1nc(N=C(N)N)nc2c(C)cccc12`, with 3.01%; and `c1cnc(N2CCN(c3ccc4ccccc4n3)CC2)nc1`, with -7.11%. Then `c1ccc(-c2ccc3c(c2)NC(C2Nc4cc(-c5ccccc5)ccc4O2)O3)cc1` (configuration not stated), with 42.1% (active); and `Brc1cc(/C=N/n2cnnc2)oc1Br`, with 13.5%. Then `Cc1cc(C)nc(NS(=O)(=O)c2ccc(N3C(=O)C4CCCCC4C3=O)cc2)n1` (configuration not stated), with -7.47%; and `O=C(NNS(=O)(=O)c1ccc(F)cc1)C1CCCCC1`, with -0.96%. Turning to `O=C(COc1ccccc1Cl)N1CCCCCCC1`, the inhibition was 5.5%. The figure for `O=S(=O)(c1ccc(Br)cc1)c1nc(-c2ccccc2)oc1N1CCOCC1` is -11.7%; for `COc1ccc(C(=O)CCC(=O)Nc2ccc(Cl)cc2)cc1` it is -1.71%. As for `O=C(NNc1c2ccccc2nc2ccccc12)c1cc2ccccc2cc1O`, the inhibition is 1.24%. `O=C(Nc1nsc(-c2ccccc2)n1)c1ccncc1`: the inhibition is -9.47%. Regarding `C[C@H](C(=O)CC(=O)OC(C)(C)C)[C@H](O)c1ccc(C(F)(F)F)cc1`, the inhibition was 2.4%.

On to `O=c1[nH]c2ccccc2n2c(-c3ccccc3)nnc12`, for which the inhibition was 33.2% (active).

Regarding `O=C(Nc1ccc2sc3ccccc3c(=O)c2c1)c1ccccc1Cl`, the inhibition was 3.74%. Then `CC(=O)Nc1ccc(NC(=O)[C@@H](NC(=O)c2cccc(C)c2)C(C)C)cc1`, with -0.5%; and `O=C(NNC(=O)c1ccc(Cl)cc1Cl)c1cccs1`, with -2.06%; and `Cn1sc(=O)c2cc(S(=O)(=O)NC3CC3)ccc21`, with 43% (active). Regarding `Cc1cc(/C=N/Nc2ccc([N+](=O)[O-])cn2)c(C)n1-c1cccc(C(=O)O)c1`, the inhibition is 50.7% (active).

For `O=C(NC1CCCC1)C(c1ccc(Cl)cc1)N(C(=O)c1csnn1)C1CC1` (configuration not stated), the inhibition is -2%.

In the case of `Cc1cc(C)nc(Nc2ncn[nH]2)n1`, the inhibition is 70.4% (active). Then `O=C(Nc1cccc(Cl)c1)C1CCCN(c2cnccn2)C1` (configuration not stated), with -0.72%; and `Cc1nn(-c2ccccc2)c(C)c1NC(=O)COc1ccc(Cl)cc1Cl`, with -6.26%; and `Cc1ccc2nc(-c3ccncc3)cc(C(=O)Nc3ccncc3)c2c1`, with 1.48%. Then `O=C(Nc1ccnn1C1CCN(Cc2cccc(OCCO)c2)CC1)C1CCCC1`, with -3.2%; and `CC1CCC2(CC1)NC(=O)N(Cc1nnc(-c3cccs3)o1)C2=O` (configuration not stated), with -3.12%; and `COc1ccc(CN2CCN(C(=O)CCC(=O)Nc3nnc(C(C)C)s3)CC2)cc1F`, with 0.79%.

For `Cc1[nH][nH]c(=O)c1N=Nc1ccccc1`, the inhibition is -5.94%.

As for `CSc1n[nH]c(=S)n1N`, the inhibition is 32.7% (active).

As to `CCOc1ccccc1NC(=O)CCc1nnc2ccc(NCc3ccco3)nn12`, the inhibition was 21.1%. Then `COc1cc(Cl)ccc1OCc1cc(C(=O)N2CC[C@@H]3CCCC[C@H]3C2)no1`, with -8.61%; and `O=C(Nc1cccnc1)c1cc(Cl)ccc1Cl`, with -0.24%; and `O=C1C2C3C=CC(C4CC34)C2C(=O)N1/N=C/c1ccc(-c2ccccc2[N+](=O)[O-])o1` (configuration not stated), with -5.14%. Then `CCOC(=O)NNc1cc(C(F)(F)F)ccn1`, with 49.5% (active); and `COc1ccc(NC(=S)N2CCCC(CO)C2)c(OC)c1` (configuration not stated), with 1.11%. In the case of `COc1ccccc1C(=O)Nn1cnnc1`, the inhibition was 18.1%. Take `O=C(O)c1ccccc1-c1ccccc1C(=O)Nc1ccccc1Br`: the inhibition is -9.93%. Then `Cc1cccc([C@@H]2[C@@H]3C(=O)N(Cc4ccccc4)C(=O)[C@@H]3[C@]3(C)C(=O)N(c4ccc(Br)cc4)C(=O)N23)c1`, with -12%; and `COc1ccc(/C=N/S(=O)(=O)c2ccccc2)cc1OC`, with -9.39%; and `O=C(Nc1cccc(O)c1)c1ccc(C(=O)c2ccccc2)o1`, with -0.92%. Then `CCCc1nc2ccccc2c(=O)n1/N=C/c1ccc(O)c(O)c1`, with 53.2% (active). Then `CCC(O)CNc1nc(-n2nc(C)cc2C)nc2sc3c(c12)CC(C)(C)OC3` (configuration not stated), with -1.41%; and `O=C(CO/N=C/c1ccccc1OC(F)F)NC1CCCC1`, with 3.38%. Take `O=C(NC1CC1)c1ccc2c(c1)NC(=O)c1ccccc1S2`: the inhibition was -6.63%. On to `COc1ccc(-c2csc(Cc3nc(O)cs3)n2)cc1`, for which the inhibition is 8.2%.

Regarding `Cc1nc(N2CCOCC2)c2c(C)c(C(=O)Nc3ccc(C(F)(F)F)cc3)sc2n1`, the inhibition is -14.6%.

With `O=C(N/N=C/c1coc2ccccc2c1=O)c1cc2ccccc2o1`, the inhibition is 36.8% (active). Consider `O=C(Nc1ccccc1Cl)Nn1cnnc1`, for which the inhibition was 77.6% (active). The figure for `Cc1cc(NC(=O)CCC(=O)N(CC(=O)NCC2CCCO2)c2ccccc2)no1` (configuration not stated) is -2.56%; for `CCOC(=O)c1c(NC(=S)NC(=O)c2ccco2)sc2c1CCCC2` it is 6.75%.

Regarding `CC1CCC(NS(=O)(=O)c2ccc3c(c2)n(C)c(=O)c(=O)n3C)CC1` (configuration not stated), the inhibition was -14%. Regarding `CCc1ccc(NC(=O)N2CCc3ccccc3C2)cc1`, the inhibition is -1.34%. Then `CCN(CC)c1ccc(/C=N/Nc2nc(C)cc(C)n2)c(O)c1`, with 50.9% (active); and `COc1cccc2sc(Nc3nc(C)c(C(C)=O)s3)nc12`, with 7.92%; and `COCCCNC(=O)CN1C(=O)CSc2ccc(S(=O)(=O)N3CCOCC3)cc21`, with 6.04%. Then `O=C(NNC(=O)c1ccco1)Nc1ccccc1`, with 48.6% (active); and `Cc1cc(NC(=O)CCC(=O)N(CC(=O)NC2CCCC2)c2ccc(F)cc2)no1`, with 1.92%; and `Cc1cc(C(=O)N/N=C/c2ccc(O)c([N+](=O)[O-])c2)c(C)n1-c1ccc(F)cc1`, with 1.56%. For the compound `CC1CCN(C(=O)/C(=C\c2ccccc2)NC(=O)c2ccccc2)CC1`, the inhibition was -0.48%. Turning to `COc1cc(C(=S)N2CCOCC2)cc(OC)c1OC(=O)c1cc([N+](=O)[O-])cc([N+](=O)[O-])c1`, the inhibition is 8.8%.

With `Cc1ccc(NC(=O)Nc2cccc(C(F)(F)F)c2)nc1`, the inhibition was -4.58%. The figure for `COc1ccc(CN2CCCC(N3CCc4ccccc4C3)C2)c(O)c1` (configuration not stated) is 1.47%. As to `COc1ccc(CNC(=O)C2CCN(C(=O)c3ccco3)CC2)cc1`, the inhibition was 2.47%.

Consider `Cc1csc(NC(=O)Nc2ccccc2[N+](=O)[O-])n1`, for which the inhibition was 9.93%. The figure for `COc1cccc(N(CC(=O)NCc2ccccc2)C(=O)CCC(=O)Nc2nccs2)c1` is -7.44%; for `Cc1nc2sc(C(c3ccco3)N3CCC4(CC3)OCCO4)c(O)n2n1` (configuration not stated) it is 0.84%; for `Cc1cc(C)nc(-n2nc(C)cc2NC(=O)c2ccc(Br)o2)n1` it is -3.58%. Regarding `Cc1cc2ccccc2n1CCC(=O)O`, the inhibition was 10.5%. As for `Cc1cc2nc3c(=O)n(Cc4ccccc4)c(=O)[nH]c3nc2cc1N`, the inhibition is 33.3% (active). As to `Cc1ccc2nc(-c3cccc(Br)c3)cc(C(=O)Nn3cnnc3)c2c1`, the inhibition is 60.7% (active). Then `CCN1CCN(c2cc3nc(C)n(Cc4ccccc4)c(=O)c3cc2NC(=O)c2ccccc2F)CC1`, with -2.2%; and `O=c1c2cc([N+](=O)[O-])ccc2nc2n1CCC2`, with 3.84%. The figure for `Cc1cc(OC(=O)c2ccccc2Cl)ccc1N1C(=O)CCC1=O` is 3.74%. The figure for `COc1ccc(/C=C/C(=O)Nc2cccnc2)cc1OC` is -3.57%; for `O=C(CN1C(=O)NC2(CCCCC2)C1=O)NCCc1c[nH]c2ccccc12` it is 0.15%.

Consider `COc1cc(C2C(C(=O)c3ccco3)=C(O)C(=O)N2c2cc(C)on2)ccc1OCc1ccccc1` (configuration not stated), for which the inhibition was 1.75%. The figure for `Cc1cc(N2CCN(c3ccccc3)CC2)nc(N2CCOCC2)n1` is -12.7%. Then `O=C(NNC(=O)C1CCCC1)c1ccc(F)cc1`, with 3.26%; and `C/C(=N\NC(=O)c1ccoc1C)c1ccccc1O`, with 31.6% (active); and `CC(C)CNC(=O)C(=O)Nc1ccc(N(C)C)cc1`, with 5.25%. The figure for `O=C(N/N=C/c1ccco1)c1ccc(C(=O)N/N=C/c2ccco2)o1` is 6.04%; for `Nc1ccccc1SC(C[N+](=O)[O-])c1ccccc1` (configuration not stated) it is 14.1%.

With `CS(=O)(=O)N(CC(=O)N1CCCCCC1)c1cccc(Cl)c1Cl`, the inhibition is -10.9%.

`CC(=O)Nc1ccc(NC(=O)CC2CCCC2)cc1`: the inhibition was -1.31%. Consider `Clc1cc(-c2ccc(/C=N/n3cnnc3)o2)ccc1Br`, for which the inhibition is -0.09%. The figure for `Cc1ccc(OCc2n[nH]c(=S)n2-c2ccc(C)cc2)cc1` is 14.1%.

With `O=C(O)C1CCC(CNS(=O)(=O)c2ccc(Br)cc2)CC1` (configuration not stated), the inhibition was -15.2%. On to `CSc1ccc(S(=O)(=O)NCc2ccc(Cl)cc2)cc1`, for which the inhibition is 5.25%. Then `CN(C(=O)CC1C(=O)NCCN1Cc1ccc2ccccc2c1)C1CCOCC1` (configuration not stated), with 9.14%; and `Oc1cccc(/C=N/Nc2ccc(Cl)nn2)c1O`, with 60.9% (active). On to `CNC(=O)c1c(NC(NC(=O)c2ccco2)C(=O)c2ccc(Cl)cc2)sc2c1CCCC2` (configuration not stated), for which the inhibition is 35% (active). Turning to `CCOC(=O)[C@H]1[C@H]2COc3cc(OC)ccc3[C@@H]2N2C(=O)N(c3ccc(Br)cc3)C(=O)[C@@]12C`, the inhibition is 8.12%.

Regarding `Cc1ccc2c(c1)sc1ncc(NC(=O)c3ccccc3)c(=O)n12`, the inhibition was -1.31%. The figure for `Cc1cccc(N2CCN(C(=O)CCS(=O)(=O)c3ccc4c(c3)NC(=O)C(C)S4)CC2)c1C` (configuration not stated) is -6.34%.

Regarding `Cc1nc2ccc(S(=O)(=O)NC(C(=O)N3CCCCCC3)C(C)C)cc2s1` (configuration not stated), the inhibition was -0.39%. Take `CCOc1ccc(-n2c(O)c(/C=N/Nc3nnc(C)c(=O)[nH]3)c3ccccc3c2=O)cc1`: the inhibition was 34% (active). Consider `FC(F)(F)C1CCCN(c2nsc3ccccc23)C1` (configuration not stated), for which the inhibition was 76.9% (active).
